Experimental data: the supplement of paper PMC11732987, “Enantioselective OTUD7B fragment discovery through chemoproteomics screening and high-throughput optimisation” (Communications Chemistry, 2025)

How the values were obtained:
Assay in all cases: log2 ratio of Biotin-Ahx-Ub-VS probe labelling (fragment/DMSO); higher = less target engagement (more negative = stronger competition), active = hit call of the paper (q ≤ 0.05, log2 ratio ≤ -1)
Conditions in all cases: compound concentration: 200 uM; treatment time: 3 h
[1] = target: USP34 (UniProt Q70CQ2)
Outline: (§1)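 Global-median-normalised Spectronaut label-free quantities were compared by unpaired t-test, and values are average log2 ratios of fragment over vehicle. Only proteins with ≥2 unique peptides were used. HEK293T lysate (495 µg per sample) was treated in triplicate with fragment at 200 µM or vehicle for 3 h and then with Biotin-Ahx-Ub-VS at 0.5 µM final for 1 h. Labelled DUBs were then NeutrAvidin-enriched, digested with LysC and trypsin, and run by diaPASEF LC-MS/MS.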

[2] = target: T1, USP36 (UniProt Q9P275)
T1 sequence (whole entry): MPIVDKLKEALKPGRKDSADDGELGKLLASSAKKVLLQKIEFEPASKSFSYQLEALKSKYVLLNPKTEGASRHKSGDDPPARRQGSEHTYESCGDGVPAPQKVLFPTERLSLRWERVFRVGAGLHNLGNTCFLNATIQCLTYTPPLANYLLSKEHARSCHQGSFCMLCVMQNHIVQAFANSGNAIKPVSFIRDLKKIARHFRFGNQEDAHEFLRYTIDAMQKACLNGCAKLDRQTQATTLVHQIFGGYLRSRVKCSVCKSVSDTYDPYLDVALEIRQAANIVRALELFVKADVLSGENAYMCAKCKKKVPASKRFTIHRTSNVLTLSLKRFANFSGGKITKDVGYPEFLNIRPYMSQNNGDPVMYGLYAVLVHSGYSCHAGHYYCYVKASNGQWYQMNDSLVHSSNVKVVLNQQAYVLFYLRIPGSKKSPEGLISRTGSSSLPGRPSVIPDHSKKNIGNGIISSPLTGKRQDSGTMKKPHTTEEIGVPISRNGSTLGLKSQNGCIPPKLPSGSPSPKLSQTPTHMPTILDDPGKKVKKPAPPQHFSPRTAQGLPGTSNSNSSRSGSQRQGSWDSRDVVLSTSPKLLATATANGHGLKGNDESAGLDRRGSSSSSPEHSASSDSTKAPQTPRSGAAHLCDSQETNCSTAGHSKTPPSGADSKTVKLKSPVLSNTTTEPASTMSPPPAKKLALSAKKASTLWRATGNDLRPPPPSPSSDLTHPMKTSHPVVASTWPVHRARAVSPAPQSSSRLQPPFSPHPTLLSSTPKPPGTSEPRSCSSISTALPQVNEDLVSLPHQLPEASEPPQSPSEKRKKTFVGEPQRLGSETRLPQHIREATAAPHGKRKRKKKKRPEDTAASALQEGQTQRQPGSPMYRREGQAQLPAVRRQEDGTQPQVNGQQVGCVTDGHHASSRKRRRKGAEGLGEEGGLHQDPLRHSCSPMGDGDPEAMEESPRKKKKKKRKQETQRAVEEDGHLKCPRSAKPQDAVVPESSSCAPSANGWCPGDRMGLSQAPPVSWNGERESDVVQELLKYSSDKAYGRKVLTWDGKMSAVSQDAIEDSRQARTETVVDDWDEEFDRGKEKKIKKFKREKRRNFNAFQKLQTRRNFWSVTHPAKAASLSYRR
Outline: as §1

[3] = target: T2, USP38 (UniProt Q8NB14)
T2 sequence (whole entry): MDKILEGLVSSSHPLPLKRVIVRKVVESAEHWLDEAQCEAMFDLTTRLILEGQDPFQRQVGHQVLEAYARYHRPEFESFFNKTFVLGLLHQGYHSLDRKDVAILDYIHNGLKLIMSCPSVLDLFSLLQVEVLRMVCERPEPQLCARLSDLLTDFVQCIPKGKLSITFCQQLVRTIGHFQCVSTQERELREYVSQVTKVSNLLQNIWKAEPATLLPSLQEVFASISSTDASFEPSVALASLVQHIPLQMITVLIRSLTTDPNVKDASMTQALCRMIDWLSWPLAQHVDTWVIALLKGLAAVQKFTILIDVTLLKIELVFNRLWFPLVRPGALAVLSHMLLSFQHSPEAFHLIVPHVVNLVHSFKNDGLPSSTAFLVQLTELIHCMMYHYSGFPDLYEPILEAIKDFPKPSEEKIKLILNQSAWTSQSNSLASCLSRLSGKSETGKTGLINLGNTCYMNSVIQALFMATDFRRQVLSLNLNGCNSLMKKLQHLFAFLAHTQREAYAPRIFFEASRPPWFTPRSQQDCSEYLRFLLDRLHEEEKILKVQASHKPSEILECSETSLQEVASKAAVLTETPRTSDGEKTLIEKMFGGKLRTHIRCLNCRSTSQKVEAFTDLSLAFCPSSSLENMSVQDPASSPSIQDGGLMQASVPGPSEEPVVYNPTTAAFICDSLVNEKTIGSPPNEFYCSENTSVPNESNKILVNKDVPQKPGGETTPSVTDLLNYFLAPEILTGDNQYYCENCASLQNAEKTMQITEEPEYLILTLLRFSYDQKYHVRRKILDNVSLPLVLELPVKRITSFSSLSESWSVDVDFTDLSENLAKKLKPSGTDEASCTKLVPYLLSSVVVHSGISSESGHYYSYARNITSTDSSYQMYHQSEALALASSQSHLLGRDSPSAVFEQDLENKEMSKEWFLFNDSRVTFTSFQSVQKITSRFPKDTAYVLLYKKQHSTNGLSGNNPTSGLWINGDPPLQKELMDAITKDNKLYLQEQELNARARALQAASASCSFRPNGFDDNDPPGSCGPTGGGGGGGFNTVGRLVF
Outline: as §1

[4] = target: T3, USP39 (UniProt Q53GS9)
T3 sequence (whole entry): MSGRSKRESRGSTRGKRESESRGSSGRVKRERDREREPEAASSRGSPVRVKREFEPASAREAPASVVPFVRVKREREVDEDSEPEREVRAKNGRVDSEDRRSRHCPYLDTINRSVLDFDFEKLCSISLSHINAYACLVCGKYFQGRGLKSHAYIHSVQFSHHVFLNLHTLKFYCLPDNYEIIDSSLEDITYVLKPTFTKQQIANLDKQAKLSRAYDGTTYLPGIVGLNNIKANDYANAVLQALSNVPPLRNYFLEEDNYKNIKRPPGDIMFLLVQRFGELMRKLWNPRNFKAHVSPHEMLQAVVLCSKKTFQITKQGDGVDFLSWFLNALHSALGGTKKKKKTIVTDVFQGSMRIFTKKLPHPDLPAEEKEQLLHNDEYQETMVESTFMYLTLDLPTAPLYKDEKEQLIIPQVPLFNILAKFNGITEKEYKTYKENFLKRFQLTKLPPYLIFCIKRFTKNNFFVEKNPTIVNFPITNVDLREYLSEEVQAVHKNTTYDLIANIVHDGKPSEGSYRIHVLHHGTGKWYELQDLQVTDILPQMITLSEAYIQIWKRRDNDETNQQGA
Outline: as §1

[5] = target: T4, USP4 (UniProt Q13107)
T4 sequence (whole entry): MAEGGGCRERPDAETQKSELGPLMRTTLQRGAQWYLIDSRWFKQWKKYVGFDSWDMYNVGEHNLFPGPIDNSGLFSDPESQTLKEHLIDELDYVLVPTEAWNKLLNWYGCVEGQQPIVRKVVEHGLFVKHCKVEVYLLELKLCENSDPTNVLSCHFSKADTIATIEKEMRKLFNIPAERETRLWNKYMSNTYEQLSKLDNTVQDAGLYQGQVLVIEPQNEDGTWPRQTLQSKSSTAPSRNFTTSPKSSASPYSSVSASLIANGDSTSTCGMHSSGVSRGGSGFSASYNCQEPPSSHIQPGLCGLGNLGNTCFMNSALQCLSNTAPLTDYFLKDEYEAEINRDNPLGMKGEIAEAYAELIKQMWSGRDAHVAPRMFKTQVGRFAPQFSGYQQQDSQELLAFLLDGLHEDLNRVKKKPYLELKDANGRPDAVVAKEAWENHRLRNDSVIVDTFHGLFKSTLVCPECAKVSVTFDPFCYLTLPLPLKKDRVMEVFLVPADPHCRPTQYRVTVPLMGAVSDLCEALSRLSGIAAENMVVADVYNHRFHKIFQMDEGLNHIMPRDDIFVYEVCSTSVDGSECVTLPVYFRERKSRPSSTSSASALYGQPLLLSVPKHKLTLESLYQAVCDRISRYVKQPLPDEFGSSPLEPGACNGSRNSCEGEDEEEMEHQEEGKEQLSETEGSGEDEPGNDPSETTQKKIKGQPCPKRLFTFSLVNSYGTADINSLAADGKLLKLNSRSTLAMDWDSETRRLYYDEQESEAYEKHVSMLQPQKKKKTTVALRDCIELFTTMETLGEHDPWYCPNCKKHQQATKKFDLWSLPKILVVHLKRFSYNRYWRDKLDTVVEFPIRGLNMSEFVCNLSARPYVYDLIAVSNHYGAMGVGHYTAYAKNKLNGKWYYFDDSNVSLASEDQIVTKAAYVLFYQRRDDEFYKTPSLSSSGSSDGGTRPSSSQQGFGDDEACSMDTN
Outline: as §1

Measured: log2 ratio of Biotin-Ahx-Ub-VS probe labelling

Chain of USP34 (Q70CQ2 whole entry, the tested form may be a part): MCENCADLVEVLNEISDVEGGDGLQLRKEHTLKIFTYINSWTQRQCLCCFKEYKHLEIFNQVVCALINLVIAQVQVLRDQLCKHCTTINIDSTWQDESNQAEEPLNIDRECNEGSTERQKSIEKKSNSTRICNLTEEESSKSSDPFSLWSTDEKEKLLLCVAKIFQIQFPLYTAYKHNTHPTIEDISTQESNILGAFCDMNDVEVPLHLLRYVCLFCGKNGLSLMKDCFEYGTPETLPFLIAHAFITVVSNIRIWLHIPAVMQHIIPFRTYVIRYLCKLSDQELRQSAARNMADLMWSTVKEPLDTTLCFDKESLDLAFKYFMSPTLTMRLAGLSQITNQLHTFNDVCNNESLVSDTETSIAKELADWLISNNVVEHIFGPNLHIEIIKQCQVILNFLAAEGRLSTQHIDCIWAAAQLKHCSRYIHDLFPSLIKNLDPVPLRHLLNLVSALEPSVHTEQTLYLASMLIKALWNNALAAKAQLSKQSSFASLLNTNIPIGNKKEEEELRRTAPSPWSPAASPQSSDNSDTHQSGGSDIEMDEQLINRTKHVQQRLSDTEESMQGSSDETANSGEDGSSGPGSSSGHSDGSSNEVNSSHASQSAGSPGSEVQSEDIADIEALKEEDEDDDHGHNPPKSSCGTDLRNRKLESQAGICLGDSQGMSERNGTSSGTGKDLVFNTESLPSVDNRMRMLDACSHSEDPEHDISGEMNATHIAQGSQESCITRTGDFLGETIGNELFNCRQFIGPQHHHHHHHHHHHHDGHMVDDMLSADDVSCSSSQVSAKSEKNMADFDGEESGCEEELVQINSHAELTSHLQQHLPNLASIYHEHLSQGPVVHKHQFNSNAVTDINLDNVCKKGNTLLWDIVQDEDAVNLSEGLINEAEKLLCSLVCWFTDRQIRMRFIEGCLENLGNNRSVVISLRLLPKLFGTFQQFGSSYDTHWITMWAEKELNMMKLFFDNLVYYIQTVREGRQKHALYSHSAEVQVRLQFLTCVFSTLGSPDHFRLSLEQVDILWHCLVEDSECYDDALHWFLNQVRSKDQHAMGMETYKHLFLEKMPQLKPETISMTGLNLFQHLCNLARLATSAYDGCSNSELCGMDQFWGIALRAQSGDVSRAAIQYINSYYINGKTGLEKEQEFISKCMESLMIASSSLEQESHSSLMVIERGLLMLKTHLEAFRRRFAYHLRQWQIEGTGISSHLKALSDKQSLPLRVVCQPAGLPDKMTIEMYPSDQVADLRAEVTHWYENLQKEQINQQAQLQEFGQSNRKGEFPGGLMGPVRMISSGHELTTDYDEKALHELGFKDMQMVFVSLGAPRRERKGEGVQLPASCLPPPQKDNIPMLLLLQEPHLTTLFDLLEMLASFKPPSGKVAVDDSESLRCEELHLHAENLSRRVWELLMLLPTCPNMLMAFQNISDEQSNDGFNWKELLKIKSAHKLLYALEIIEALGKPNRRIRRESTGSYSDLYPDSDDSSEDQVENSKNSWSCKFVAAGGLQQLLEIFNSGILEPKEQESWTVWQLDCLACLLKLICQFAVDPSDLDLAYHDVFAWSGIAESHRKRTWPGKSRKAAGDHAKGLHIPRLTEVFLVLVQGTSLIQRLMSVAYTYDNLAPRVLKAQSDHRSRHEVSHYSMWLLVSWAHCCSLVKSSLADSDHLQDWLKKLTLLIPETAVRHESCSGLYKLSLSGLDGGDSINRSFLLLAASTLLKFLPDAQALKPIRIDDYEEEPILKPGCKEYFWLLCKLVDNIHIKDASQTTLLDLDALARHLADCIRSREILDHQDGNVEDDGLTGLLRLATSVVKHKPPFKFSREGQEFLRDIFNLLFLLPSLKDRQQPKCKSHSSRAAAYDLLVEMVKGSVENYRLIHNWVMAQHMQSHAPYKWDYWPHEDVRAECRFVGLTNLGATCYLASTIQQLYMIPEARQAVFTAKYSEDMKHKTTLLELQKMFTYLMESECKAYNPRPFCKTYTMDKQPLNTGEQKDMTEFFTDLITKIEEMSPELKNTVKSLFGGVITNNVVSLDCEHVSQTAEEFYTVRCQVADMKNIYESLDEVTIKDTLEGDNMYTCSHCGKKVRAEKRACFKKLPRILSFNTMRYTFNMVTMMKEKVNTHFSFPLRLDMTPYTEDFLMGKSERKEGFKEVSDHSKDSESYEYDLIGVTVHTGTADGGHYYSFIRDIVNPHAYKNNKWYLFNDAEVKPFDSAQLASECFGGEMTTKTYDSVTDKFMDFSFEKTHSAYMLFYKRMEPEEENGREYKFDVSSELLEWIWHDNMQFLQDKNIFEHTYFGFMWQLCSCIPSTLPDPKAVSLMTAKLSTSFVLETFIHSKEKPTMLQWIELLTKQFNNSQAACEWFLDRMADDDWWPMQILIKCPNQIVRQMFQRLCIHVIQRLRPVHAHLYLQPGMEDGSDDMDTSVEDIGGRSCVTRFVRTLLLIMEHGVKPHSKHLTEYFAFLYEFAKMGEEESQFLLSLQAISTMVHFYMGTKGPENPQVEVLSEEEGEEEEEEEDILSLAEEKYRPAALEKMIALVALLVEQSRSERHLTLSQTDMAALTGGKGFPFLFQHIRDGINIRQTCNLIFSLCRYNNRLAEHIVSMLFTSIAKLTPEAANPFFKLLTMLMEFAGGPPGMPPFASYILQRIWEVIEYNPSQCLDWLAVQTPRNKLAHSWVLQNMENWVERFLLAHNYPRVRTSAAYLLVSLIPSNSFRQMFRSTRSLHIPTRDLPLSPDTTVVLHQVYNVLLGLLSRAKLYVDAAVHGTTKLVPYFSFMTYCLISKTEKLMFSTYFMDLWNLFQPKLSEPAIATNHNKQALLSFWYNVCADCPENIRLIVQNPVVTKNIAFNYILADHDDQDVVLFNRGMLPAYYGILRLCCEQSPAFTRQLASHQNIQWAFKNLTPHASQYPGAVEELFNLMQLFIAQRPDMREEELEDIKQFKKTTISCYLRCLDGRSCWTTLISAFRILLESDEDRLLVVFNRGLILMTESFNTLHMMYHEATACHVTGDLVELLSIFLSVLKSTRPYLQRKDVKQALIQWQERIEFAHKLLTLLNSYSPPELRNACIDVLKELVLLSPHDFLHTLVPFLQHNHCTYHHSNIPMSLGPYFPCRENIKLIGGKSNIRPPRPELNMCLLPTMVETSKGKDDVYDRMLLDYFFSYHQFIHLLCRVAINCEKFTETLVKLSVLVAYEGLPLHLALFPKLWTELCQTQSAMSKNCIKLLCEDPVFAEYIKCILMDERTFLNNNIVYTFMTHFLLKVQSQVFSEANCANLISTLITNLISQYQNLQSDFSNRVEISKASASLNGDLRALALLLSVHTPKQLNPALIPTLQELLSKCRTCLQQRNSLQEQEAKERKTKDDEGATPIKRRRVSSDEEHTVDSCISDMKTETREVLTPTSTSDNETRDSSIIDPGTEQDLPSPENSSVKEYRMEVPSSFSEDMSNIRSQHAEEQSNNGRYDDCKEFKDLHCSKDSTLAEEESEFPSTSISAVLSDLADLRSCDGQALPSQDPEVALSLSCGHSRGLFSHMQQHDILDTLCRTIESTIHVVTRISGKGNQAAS

CC(=O)C1CCCCN1C(=O)CCl (stereo not given)
inactive: [1] -0.216 | [2] -0.0205 | [3] -0.0979 | [4] -0.37 | [5] -0.0834
